Active and inactive are the calls of the source. Rule for the calls: active = hit-call score of the fitted dose curve at least 0.9, where 1 is the maximum; inactive = score below 0.9.

The experiment in a line: CCTE_Shafer_MEA_acute_per_network_burst_electrodes_number_mean: CCTE's Neural Acute Assay for Mean Number of Electrodes in a Network Burst, Shafer Lab (AID 2284021).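 Note: curves fitted for decreases only so hits reduce electrodes per burst.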 Here is the method: CCTE_Shafer_MEA_acute assay is conducted using Axion Biosystems 48 well microelectrode array (MEA) plates and Maestro recording system. Each well of the MEA plate contains a grid of 16 microelectrodes embedded in the culture surface. Electrically active cells, such as neurons, can be cultured over the electrodes, and electrical activity in these cells can be recorded extracellularly. The spontaneous firing of neurons is captured from each electrode on a microsecond timescale providing both temporally and spatially precise data. […] The CCTE_Shafer_MEA_acute assay uses primary cultures of rat cortical neurons. As these cultures mature over time, neural networks develop functional activity and form cohesive networks in which electrical activity can be highly coordinated. Baseline 40-minute recordings are made on days post-plating 13 or 15, followed by a secondary 40-minute recording after chemical exposure.CCTE_Shafer_MEA_acute_per_network_burst_electrodes_number_mean is a component of the CCTE_Shafer_MEA_acute assay. It measures the average number of electrodes with activity during a network burst (a temporally-clustered group of action potential firing across multiple electrodes) in a recording in a microelectrode array (MEA) using Axion Biosystems Maestro 768 channel amplifier with the AxIS adaptive spike detector. The recordings before and after chemical treatment are used to calculate a percent change in the mean number of electrodes participating in network bursts in each well.Data from the assay component CCTE_Shafer_MEA_acute_per_network_burst_electrodes_number_mean was analyzed into 1 assay endpoint. This assay endpoint, CCTE_Shafer_MEA_acute_per_network_burst_electrodes_number_mean, was analyzed in the negative analysis fitting direction relative to DMSO as the negative control and baseline of activity. Using a type of functional reporter, gain or loss-of-signal activity can be used to understand electrical activity.
Spontaneous activity in the cortical cultures was recorded using an Axion Biosystems Maestro 768 channel amplifier and Axion Integrated Studios (AxIS) v1.8 (or later) software. The amplifier recorded from all channels simultaneously (gain = 1200 x; sampling rate = 12.5 kHz/channel): raw signals were filtered with a Butterworth band-pass filter (300-5000 Hz), which filters out slower local field potentials leaving only fast potentials, i.e., "spikes", arising from extracellular currents associated with action potentials (Pine 2006; Wheeler and Nam 2011). On-line spike detection of filtered signals was conducted with the AxIS adaptive spike detector, using a threshold of 8x the root mean squared (rms) noise on each channel. Any electrodes with rms noise levels greater than 5 uV were grounded (e.g., no data were recorded). Once grounded, an electrode was grounded for the duration of the experiment. All recordings were conducted at 37 C. Wells were deemed usable if on the day of the exposure >/= 10 electrodes were active (defined as >/= 5 spikes/min). On DIV 13 or 15, a minimum of three wells from one cortical culture preparation were treated with each compound (0.03-40 uM). Prior to recording baseline activity, each mwMEA plate was placed in the Maestro at 37 C and allowed to sit for 20 min while firing rates stabilized. Baseline activity (40 min) was recorded before the addition of each compound. An additional 40 min of spontaneous activity was recorded in the presence of each compound. Changes in network parameters relative to baseline were assessed following compound treatment.
As to `CC(=O)Nc1ccc(O)cc1`, the result was inactive.

Regarding `CCCCc1oc2ccccc2c1C(=O)c1cc(I)c(OCCN(CC)CC)c(I)c1`, the compound was called inactive.

Turning to `N=C(N)c1ccc(OCCCCCOc2ccc(C(=N)N)cc2)cc1`, the AC50 (in general, the midpoint of the concentration-response curve, whichever way the signal moves) is 2.5 µM (active).

`OCC(CO)(CBr)CBr`: the result was inactive.

`CCCCCCCCCCCC`: the outcome was inactive.

For `Oc1ccc(Cc2ccccc2O)cc1`, the call was inactive.

As to `O=C1NS(=O)(=O)c2ccccc21`, the compound was classed as inactive.

As to `CCCCC=O`, the outcome was inactive.

As for `Oc1c(Cl)cc(Cl)cc1Sc1cc(Cl)cc(Cl)c1O`, the outcome was inactive.

For the compound `O=C(CCCN1CCC(O)(c2ccc(Cl)cc2)CC1)c1ccc(F)cc1`, the compound was classed as inactive.

As for `CCC(C)c1ccccc1O` (configuration not stated), the compound was called inactive.

Take `CN(C)CCOC(c1ccccc1)c1ccccc1`: the concentration at half-maximal activity (AC50) is 1.25 µM (active).

These data come from PubChem BioAssay (EPA / NIEHS).
